Compound activity (PubChem BioAssay)
Only a selection was taken, and hits are over-represented in it overall.
GALK inhibitor = inhibits human galactokinase; P51570; 44,000 tested, under 10 active; Potency, µM (doses to about 57.5 µM), inactives show at the highest dose activity, negative = inhibition, actives largely listed as inhibitors; recombinant GALK, Kinase-Glo ATP luminescence, 1 h;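 note: plate controls were full GALK reaction for no effect and reaction lacking GALK for full effect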
Target sequence (P51570 whole entry, looked up): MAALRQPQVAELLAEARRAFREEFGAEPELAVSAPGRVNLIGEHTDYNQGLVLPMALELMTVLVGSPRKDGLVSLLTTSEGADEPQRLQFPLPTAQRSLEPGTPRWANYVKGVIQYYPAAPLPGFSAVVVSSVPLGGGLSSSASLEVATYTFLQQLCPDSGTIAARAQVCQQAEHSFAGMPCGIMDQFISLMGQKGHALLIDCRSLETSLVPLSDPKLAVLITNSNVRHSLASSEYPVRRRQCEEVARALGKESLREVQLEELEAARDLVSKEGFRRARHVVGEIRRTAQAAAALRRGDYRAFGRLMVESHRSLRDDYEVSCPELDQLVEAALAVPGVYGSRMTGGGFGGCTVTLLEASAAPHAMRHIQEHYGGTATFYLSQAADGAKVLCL
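Luminescent ATP-depletion readout (Kinase-Glo Plus) after 1 h room-temperature incubation of human GALK (5 nM) with galactose 100 µM and ATP 35 µM, pH 8.0 HEPES/Mg2+ buffer; compounds tested in qHTS format.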
TSG101-PTAP inh = TSG101-PTAP interaction inhibition, HIV-1 budding. Q99816. Fluorescence polarization, FITC-PTAP peptide/Tsg101, 20 min. Potency, µM (doses to about 115 µM), hits mostly inhibitors. 44,000 tested, under 10 active. AID 1347069; note: potency is the fitted concentration of half-maximal effect; 0% is about no effect
Target sequence (Q99816 whole entry, looked up): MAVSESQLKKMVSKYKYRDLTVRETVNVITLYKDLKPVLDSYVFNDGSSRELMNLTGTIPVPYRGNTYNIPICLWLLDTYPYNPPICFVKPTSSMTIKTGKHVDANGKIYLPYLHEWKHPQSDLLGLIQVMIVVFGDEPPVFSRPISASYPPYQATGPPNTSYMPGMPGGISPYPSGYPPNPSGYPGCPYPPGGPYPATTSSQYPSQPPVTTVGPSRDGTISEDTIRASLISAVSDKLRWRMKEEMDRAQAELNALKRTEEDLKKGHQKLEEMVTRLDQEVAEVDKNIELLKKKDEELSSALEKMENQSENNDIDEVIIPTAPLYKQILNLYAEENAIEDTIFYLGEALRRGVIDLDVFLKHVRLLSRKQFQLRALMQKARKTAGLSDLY
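Fluorescence polarization binding of Tsg101 binding domain (10 uM final) to FITC-labeled PTAP-motif peptide (50 nM final) in HEPES pH 7.5/NaCl/Tween 20/EDTA/TCEP buffer; 20 min at r.t. Actives by curve class, <25 µM, efficacy <60% inhibition.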
NTMT1 inh = blocks human N-terminal methyltransferase 1 activity; Q9BV86; NTMT1 MTase-Glo SAH luminescence, purified enzyme; Potency, µM (top dose mostly 114 µM), for the others: top-dose activity change, negative = inhibition, hits mostly inhibitors; 59,000 compounds, 2.5% hits; AID 1645870;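 note: potency is the fitted concentration of half-maximal effect; plate controls were DMSO vehicle for no effect and no enzyme for full effect; nearly all actives have a fitted effect of over 65% in size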
B2AR arrestin ag = ADRB2 beta-arrestin recruitment; P07550; HTLA Tango cells, beta-arrestin recruitment, luciferase luminescence, 18 h; Potency, µM (titrated, usually from 46.1 µM), hits mostly activators; 44,000 tested, under 10 active; AID 1347077;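 note: potency is the fitted concentration of half-maximal effect; 0% = DMSO and full agonism = EC100 isoproterenol or metaproterenol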
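Ligand-induced beta-arrestin recruitment to recombinant beta2-AR is measured via a tTA-driven luciferase reporter in Tango cells after 18 hr compound exposure at 37 degrees C. Concentrations span up to 46 microM.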
FH mod = Identification of activators of human fumarate hydratase by quantitative high-throughput screening; Potency, µM (highest dose often 79.9 µM), for the others: at the top dose activity change, negative = inhibition, most hits filed as inhibitors; FH coupled MDH/diaphorase resazurin fluorescence, 15 min; AID 1347055, 2019; 54,000 compounds, 0.22% hits; Fumarate hydratase, mitochondrial (Homo sapiens), P07954; note: potency is the fitted concentration of half-maximal effect; % is set by controls: 0 for no effect and ±100 for the full control effect; the screen sought activators but most active calls are inhibition curves; nearly all actives have a fitted effect of over 45% in size
Sfp PPTase inh = inhibits purified B. subtilis Sfp PPTase; shares compounds with NTMT1 inh; purified Sfp PPTase enzyme activity, qHTS; Potency, µM (titrated, usually from 114 µM), without a hit: at the top dose activity change, negative = inhibition, actives largely listed as inhibitors; 230 compounds, 78% hits; AID 540350
HM489 growth = B. subtilis HM489 growth inhibition | shares compounds with NTMT1 inh | 220 compounds, 50% hits | B. subtilis HM489 (acpS-) growth, BacTiter-Glo, 5 h | Potency, µM (titrated, usually from 114 µM), for the others: top-dose activity change, negative = inhibition, hits mostly inhibitors
Sfp gel opt = Sfp PPTase inhibition, gel-based detection; shares compounds with NTMT1 inh; purified Sfp PPTase, gel-based product detection; Potency, µM (series often up to 250 µM), for the others: at the highest dose activity change, negative = inhibition, most hits filed as inhibitors; 220 compounds, 54% hits; AID 540355
Sfp gel = inhibits B. subtilis Sfp PPTase in gel-based assay | shares compounds with NTMT1 inh | purified Sfp PPTase, gel-based product detection | Potency, µM (titrated, usually from 250 µM), for inactives: top-dose activity change, negative = inhibition, actives largely listed as inhibitors | 45 compounds, 90% hits
Sfp inh SAR2 = Sfp phosphopantetheinyl transferase inhibition, SAR round 2; 230 compounds, 87% hits; purified Sfp enzyme, PPTase activity, qHTS; Potency, µM (doses to about 57.1 µM), for the others: top-dose activity change, negative = inhibition, actives largely listed as inhibitors; shares compounds with NTMT1 inh
hGST ctr = hGST A1-1 enzyme inhibition, Sfp SAR counter-screen; shares compounds with NTMT1 inh; hGST A1-1 enzyme activity counter-screen, qHTS; Potency, µM (top dose mostly 114 µM), for the others: at the highest dose activity change, negative = inhibition, usual class: inhibitors; 55 tested, under 10 active; AID 602391
HSD17B4 counter = HSD17B4 (human) inhibition, HPGD counter-screen; shares compounds with NTMT1 inh; purified HSD17B4, estradiol/NAD+, NADH fluorescence; Potency, µM (top dose mostly 57.1 µM), without a hit: at the highest dose activity change, negative = inhibition, most hits filed as inhibitors; 230 compounds, 10% hits
ALDH1A1 counter = ALDH1A1 (human) inhibition, HPGD counter-screen; recombinant ALDH1A1, NADH fluorescence, propionaldehyde/NAD+; shares compounds with NTMT1 inh; Potency, µM (doses to about 57.1 µM), for inactives: at the highest dose activity change, negative = inhibition, actives largely listed as inhibitors; 230 compounds, 93% hits
NNMT inh = blocks human NNMT methyltransferase. shares compounds with NTMT1 inh. AID 1645878. Potency, µM (doses to about 57.1 µM), without a hit: top-dose activity, negative = inhibition, actives largely listed as inhibitors. 120 compounds, 10% hits. NNMT MTase-Glo luminescence, SAH detection
The depositor's hits bear a star; i = inactive; ? = inconclusive; · = no result shown; [ ] = dose if it differs, or a comment. Calls come from the whole dose curve; as a rule, active = well fitted curve in the direction sought with a large enough effect; inconclusive = small, poorly fitted or top-dose-only effect, or another doubt; inactive = no such curve, though single readings can be large; an effect the other way counts as inactive or inconclusive.

SMILES	GALK inhibitor	TSG101-PTAP inh	NTMT1 inh	B2AR arrestin ag	FH mod	Sfp PPTase inh	HM489 growth	Sfp gel opt	Sfp inh SAR2	HSD17B4 counter	ALDH1A1 counter	others
Cc1ccnc(NC(=S)N2CCN(c3ccc(Cl)c(Cl)c3)CC2)c1	·	·	?	·	·	1.18µM*	2.64µM*	-63.4%	0.73µM*	-10.3%	2.41µM*
CONC(=O)Nc1ccc(-c2sc3c(c2CN(C)Cc2ccccc2)c(=O)n(-c2ccccc2)c(=O)n3Cc2c(F)cccc2F)cc1	·	·	10.2%	·	·	·	·	·	·	·	·
COc1ccc(/C=C\c2cc(OC)c(OC)c(OC)c2)cc1O	·	·	-16.7%	·	·	·	·	·	·	·	·
COc1ccc(S(=O)(=O)N(CC(=O)Nc2ccccc2Br)Cc2ccccc2)cc1	?	i	?	i	-5.3%	·	·	·	·	·	·
NCCOc1cc(C(=O)Nc2cc(OCCN)c3ccccc3n2)nc(C(=O)Nc2cc(OCCN)c3ccccc3n2)c1	·	·	22.4µM*	·	?	·	·	·	·	·	·	NNMT inh=-12.1%
Cc1ccnc(NC(=S)N2CCN(c3cc(C(F)(F)F)cc(C(F)(F)F)c3)CC2)c1	·	·	?	·	·	2.35µM*	3.32µM*	0.794µM*	0.65µM*	27.1µM*	7.64µM*	Sfp gel=0.954µM*;hGST ctr=?
Cc1ccnc(NCc2ccc(O)c3ncccc23)c1	·	·	-4.3%	·	·	·	·	·	·	·	·
Cc1ccc(OCCn2c(CCNC(=O)c3cccc(NC(=O)OC(C)(C)C)c3)nc3ccccc32)cc1	·	·	7.9%[57.5 µM]	·	·	·	·	·	·	·	·
COc1ccc(C(=O)Nc2ccc(N3CCOCC3)c(C(F)(F)F)c2)cc1OC	-0.4%	i	-29.6%	i	?	·	·	·	·	·	·
COC(=O)C1CCN(C(=O)c2ccc3c(c2)ncn3-c2cccc(C)c2)CC1	·	·	9.6%[57.5 µM]	·	·	·	·	·	·	·	·
Cc1cc(C)nc(NC(=S)N2CCN(c3ccc(Cl)nn3)CC2)c1	·	·	?	·	·	11.8µM*	20.7%	?	3.63µM*	-18.5%	19.2µM*
Cc1cc(C)nc(NC(=S)N2CCN(c3ccc(Cl)c(Cl)c3)CC2)c1	·	·	-8.8%	·	·	2.1µM*	5.91µM*	12µM*	0.91µM*	-29.5%	8.57µM*	Sfp gel=3.02µM*;hGST ctr=?
O=[N+]([O-])c1ccc(/C=N\O)o1	·	·	24.3%[57.5 µM]	·	-9.6%[53.3 µM]	·	·	·	·	·	·
S=C(Nc1cc(Cl)ccn1)N1CCN(c2cc(Cl)cc(Cl)c2)CC1	·	·	·	·	·	37.3µM*	10.5µM*	-58.6%	18.2µM*	11.8%	27.1µM*
O=C(Nc1ccc(F)c(Cl)c1)C1CCCN(c2cnccn2)C1 (stereo not given)	7.1%	i	1.7%	i	2.1%	·	·	·	·	·	·
COc1ccc(S(=O)(=O)NCc2ccc(C(=O)NCCc3ccc(Cl)cn3)cc2)cc1	·	·	2.7%	·	·	·	·	·	·	·	·
Cc1cccc(NC(=S)N2CCN(c3cccc(C(F)(F)F)c3)CC2)c1	·	·	·	·	·	4.0%	14.8%	0.9%	-19.8%	?	1.52µM*
COc1ccccc1-n1cnc2cc(C(=O)N3CCCCC3)ccc21	·	·	11.4%	·	·	·	·	·	·	·	·
S=C(Nc1cc(Cl)ccn1)N1CCN(c2ccc(Cl)cc2Cl)CC1	·	·	?	·	·	?	5.91µM*	-20.1%	36.3µM*	-4.3%	24.1µM*
COC(=O)c1ccnc(NC(=S)N2CCN(c3cccc(C(F)(F)F)c3)CC2)c1	·	·	·	·	·	26.4µM*	16.7µM*	39.8µM*	11.5µM*	17.1µM*	12.1µM*
Cc1ccc(NC(=O)[C@H]2CCCN(C(=O)c3c(C)cccc3F)[C@H]2c2ccc(NC3CCCC3)cc2)cc1C(F)(F)F	·	·	17.6%	·	·	·	·	·	·	·	·
Cc1ccnc(NC(=S)N2CCN(c3cc(F)cc(Cl)c3)CC2)c1	·	·	·	·	·	1.18µM*	14.8µM*	10µM*	1.62µM*	-20.5%	7.64µM*
Cc1ccnc(N(C)C(=S)N2CCN(c3cccc(C(F)(F)F)c3)CC2)c1	·	·	-5.5%	·	·	?	?	?	?	-17.8%	19.2µM*
COc1cc(O)c(C(CC(=O)N2CCCC(C)C2)c2ccc(OC)c(OC)c2)c(OC)c1 (stereo not given)	·	·	18.4%[228 µM]	·	·	·	·	·	·	·	·
Cc1ccnc(NC(=S)N2CCN(c3cccc(C(F)(F)F)c3)C[C@@H]2C)c1	·	·	·	·	·	5.91µM*	46.9µM*	?	11.5µM*	6.1%	24.1µM*
Cc1ccnc(NC(=S)N2CCCc3ccc(C(F)(F)F)cc32)c1	·	·	-6.3%	·	·	2.7%	?	-0.3%	?	?	27.1µM*	Sfp gel=-1.6%;hGST ctr=?
CC(=O)N1CCN(C(=S)Nc2cc(C)ccn2)CC1	·	·	?	·	·	33.2µM*	?	12.6µM*	6.46µM*	-9.0%	12.1µM*
CC(=O)c1c(C)oc2c1cc(NS(=O)(=O)c1ccc(Br)cc1)c1ccccc12	-1.5%	i	5.3%	i	-14.1%	·	·	·	·	·	·
Cc1ccnc(NC(=S)N2CCN(c3cccc(C(F)(F)F)n3)CC2)c1	·	·	?	·	·	1.48µM*	29.6µM*	7.94µM*	0.73µM*	-25.6%	21.5µM*
